Consider 45 compounds from PubChem BioAssay AID1851 (National Center for Advancing Translational Sciences (NCATS), 2009).

As usually defined, the AC50 is the concentration giving half of the maximal activity seen.

Screen size: about 16,000 compounds; about 5,700 (36%) were called active. About 24% were inconclusive and are not listed. The list shows a part of the results. Values without a mark were called inactive. Calls come from the whole dose curve; as a rule, active = well fitted curve in the direction sought with a large enough effect; inconclusive = small, poorly fitted or top-dose-only effect, or effect the other way; inactive = no such curve, though single readings can be large or run the other way.
% is set by controls: 0 for no effect and ±100 for the full control effect.

In this assay the target is Cytochrome P450 1A2 (Homo sapiens) (UniProt P05177). Briefly: Cytochrome panel assay with activity outcomes. The following applies: recombinant CYP, pro-luciferin dealkylation, luminescence, p450-cyp1a2; series mostly up to 57.1 µM; activity, negative = inhibition: at the top concentration.
Sequence of Cytochrome P450 1A2 (Homo sapiens) (P05177 whole entry, looked up): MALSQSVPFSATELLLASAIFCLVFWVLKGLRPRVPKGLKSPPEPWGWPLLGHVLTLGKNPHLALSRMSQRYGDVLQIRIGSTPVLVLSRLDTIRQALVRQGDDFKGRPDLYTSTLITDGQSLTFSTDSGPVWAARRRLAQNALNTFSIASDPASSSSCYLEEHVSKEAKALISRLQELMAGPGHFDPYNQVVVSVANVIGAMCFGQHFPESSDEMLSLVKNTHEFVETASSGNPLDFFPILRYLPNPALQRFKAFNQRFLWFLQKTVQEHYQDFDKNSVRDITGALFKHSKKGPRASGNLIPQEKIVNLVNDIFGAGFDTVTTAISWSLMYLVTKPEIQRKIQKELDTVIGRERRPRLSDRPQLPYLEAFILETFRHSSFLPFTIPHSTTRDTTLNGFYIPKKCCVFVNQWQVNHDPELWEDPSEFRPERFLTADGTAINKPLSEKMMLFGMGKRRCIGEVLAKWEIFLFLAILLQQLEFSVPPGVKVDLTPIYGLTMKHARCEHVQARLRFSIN
In the case of `COc1ccccc1CN1CCCC2(CCN(C(=O)c3c(C)noc3C)CC2)C1`, the “activity, negative = inhibition” value is -1.37%.
Take `Oc1ccccc1CNCc1ccccc1O`: the activity, negative = inhibition was -17.8% [at 11.4 µM].
`CCCn1nnc(NC(=O)c2ccc(-c3cccc(Cl)c3)o2)n1`: the AC50 was 1.58 µM (active).
Take `Cc1ccc(N(CCC#N)C(=O)CSc2ccc3c(c2)OCCO3)cc1`: the concentration at half-maximal activity (AC50) is 2 µM (active).
Regarding `O=C1C[C@@H](O)[C@@H](O)[C@@H]2[C@H]3C(=O)N(c4ccc(F)cc4F)C(=O)[C@@H]3CC[C@@H]12`, the activity, negative = inhibition was -7.03% [at 11.4 µM].
In the case of `CCN(CC(=O)Nc1ccc([N+](=O)[O-])cc1OC)c1ccccc1`, the concentration at half-maximal activity (AC50) was 12.6 µM (active).
For `COc1ccc(CNc2ncnc3ccc(-c4c(C)noc4C)cc23)c(OC)c1`, the AC50 is 15.8 µM (active).
Regarding `NC(=O)/C(=N\OC(=O)c1ccco1)c1nc(-c2ccc(Br)cc2)cs1`, the half-maximal activity concentration (AC50) is 0.447 µM (active).
As to `C[C@@H]1/C=C\CC(=O)OC[C@H](C)C(=O)N2CCC[C@@H]2C(=O)OC1`, the activity, negative = inhibition is -1.21% [at 11.4 µM].
`O=C(O)c1ccc(OCc2ccccc2)c(Cl)c1`: the activity, negative = inhibition was -3.18% [at 2.29 µM].
Consider `CC(C)=NOCc1ccc(-c2cc(-c3ccccc3)no2)cc1`, for which the activity, negative = inhibition is -4.03% [at 11.4 µM].
On the same count and under the same terms, the result for `C[C@@]12CCC(=O)C=C1CC[C@H]1[C@@H]2[C@@H](O)C[C@]2(C)[C@@H]1CC[C@@]2(O)C(=O)COC(=O)C1CCCC1` reads -13.3% [at 11.4 µM].
In the case of `Cc1cccc(CNc2ncnc3ccc(-c4cccnc4)cc23)c1`, the AC50 was 0.316 µM (active).
For the compound `COc1cccc(Cn2c(=O)cnc3cnc(Oc4cccc(Cl)c4)nc32)c1`, the AC50 was 12.6 µM (active).
Regarding `Cc1ccc(NC(=S)Nc2nc(CC(=O)Nc3ccccc3)cs2)cc1`, the concentration at half-maximal activity (AC50) was 2.24 µM (active).
As for `O=C(NCCc1ccccc1)c1noc2c1CCc1ccccc1-2`, the AC50 is 1.26 µM (active).
For `O=C(NOC(=O)c1cc(Br)ccc1Cl)c1cccs1`, the “activity, negative = inhibition” value is -19.8%.
Consider `C=CCOc1ccccc1OC[C@H](O)CNC(C)C`, for which the AC50 was 5.01 µM (active).
With `Cc1ccc(C(=O)N/N=C\c2cccn2C)cn1`, the AC50 is 12.6 µM (active).
As to `CC(=O)c1cc2c(cc1NC(=O)CCCC(=O)O)OCO2`, the “activity, negative = inhibition” value was -28%.
As for `CNC(=O)c1ccc(-c2sc3nc(N4CCOCC4)c4c(c3c2N)CC(C)(C)OC4)o1`, the “activity, negative = inhibition” value was 1.36%.
As to `O=C(Cn1ccnc1[N+](=O)[O-])NCCO`, the activity, negative = inhibition was -3.66% [at 25.6 µM].
Turning to `Cc1c(C=NCCOCc2ccccc2)cnn1C`, the AC50 is 17.8 µM (active).
Turning to `O=C(c1cnccn1)N1CCC2(CC1)CCN(c1ccccn1)CC2`, the “activity, negative = inhibition” value is -13.1%.
Regarding `CC(C)CN1CCC2(CC1)CCN(C(=O)c1cnccn1)CC2`, the “activity, negative = inhibition” value is -7.79%.
Consider `CC[C@@]1([N+](=O)[O-])C[C@H]2C=C[C@@H]1C2`, for which the activity, negative = inhibition is -12.9% [at 2.29 µM].
Consider `CC(C)Nc1nc(NC(C)(C)C)nc(Oc2ccc(=O)n(-c3ccccc3)n2)n1`, for which the “activity, negative = inhibition” value was -25.1%.
In the case of `COc1ccc(NC(=S)Nc2ncccc2C)c(OC)c1`, the AC50 was 1.12 µM (active).
Turning to `Cc1ccccc1C(=O)N/N=C/c1ccncc1`, the AC50 is 12.6 µM (active).
As to `Cc1cccc(C)c1NC(=O)C(NC=O)c1ccccc1Cl` (stereo not given), the “activity, negative = inhibition” value was 2.26%.
For `c1ccc(Oc2cc(-c3ccccc3)ncn2)cc1`, the AC50 was 2.82 µM (active).
Take `Cc1ccc(S(=O)(=O)Oc2ccc(/C=C(/NC(=O)c3ccccc3)C(=O)Nc3ccccc3)cc2)cc1`: the “activity, negative = inhibition” value was 2.92%.
As to `C[n+]1ccccc1/C=N\O`, the activity, negative = inhibition was -6.64% [at 25.6 µM].
The same measure, in the same setting: in the case of `CCOC(=O)C1=C(N)n2c(s/c(=C/c3ccccc3)c2=O)=C(C(=O)OCC)C1c1ccccc1` (stereo not given) it was -10.3%.
With `CCCCN(C(=S)Nc1ccccc1)C1CCS(=O)(=O)C1` (stereo not given), the “activity, negative = inhibition” value is -16.7%.
Regarding `Cc1sc(NC(=O)C(C)C)c(C(=O)Nc2ccccc2)c1C`, the AC50 was 1.26 µM (active).
As for `COc1ccc(NC(=O)C2(c3ccc(NC(=O)c4ccc(C)cc4)cc3)CCCC2)cc1`, the “activity, negative = inhibition” value was 5.17%.
With `Cc1cc(NC(=O)c2ccccc2Cl)c(C(C)C)cc1O`, the AC50 is 3.55 µM (active).
In the case of `Cc1ccc(CNC(=O)[C@H]2C[C@@H]2[C@H](NP(=O)(c2ccccc2)c2ccccc2)c2ccccc2)c(F)c1F`, the “activity, negative = inhibition” value is -17.4%.
As for `Cc1nn(-c2nc3ccccc3[nH]2)c(N)c1-c1ccc(Cl)cc1`, the AC50 was 5.62 µM (active).
For `CCn1c(C)nc2cc(C(=O)NNS(=O)(=O)c3ccccc3F)ccc21`, the AC50 was 25.1 µM (active).
`Nc1c(S(N)(=O)=O)cc(S(N)(=O)=O)cc1S(N)(=O)=O`: the activity, negative = inhibition is -11.6% [at 11.4 µM].
Turning to `COCC(=O)N1CCC2(CC1)CN(C(=O)Nc1ccc(OC)cc1)C2`, the “activity, negative = inhibition” value was -5.38%.
For `CC(CCc1ccccc1)NS(=O)(=O)c1ccccc1` (stereo not given), the AC50 is 14.1 µM (active).
Consider `C=C[C@]1(C)C[C@H](OC(=O)CO)[C@]2(C)C3C(=O)CC[C@]3(CC[C@H]2C)[C@H](C)[C@H]1O` (stereo not given in full), for which the “activity, negative = inhibition” value is -21% [at 2.29 µM].
